These results are taken from paper PMC5540273 (PLoS ONE, 2017).

Some test systems named below: DDR1; DDR2; DMPK; DYRK1A; DYRK1B; DYRK2; EGFR; EIF2AK1; EPHA1; EPHA2; EPHA3; EPHA4; EPHA5; EPHA6.
Conditions in all cases: concentration: 1 μM,replicates: in singlicate; n = 1
The subject of a further test is T1, DCAMKL2.
T1 construct: gene DCLK2

In a further test the test system is T2, DCAMKL3.
T2 construct: gene DCLK3

A further test deals with T3, DLK.
T3 construct: gene MAP3K12

A further test relates to T4, DMPK2.
T4 construct: gene CDC42BPG

For a further test, the system named is T5, DRAK1.
T5 construct: gene STK17A

For another test, the system named is T6, DRAK2.
T6 construct: gene STK17B
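Also: KINOMEscan kinase panel screen.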

For the compound `C[C@@H](Oc1cc(-n2cnc3cc(-c4cnn(C)c4)ccc32)sc1C(N)=O)c1ccccc1Cl` [GSK580432], the “%Inh” value with DCAMKL2 was 10%; with DCAMKL3, 0%; with DDR1 it was 42%; with DDR2, 3%; in the test with DLK, 29%; in the test on DMPK2, 1%. Also, the “%Inh” value with DMPK was found to be 45%; in the test on DRAK1, 6%; in the test with DRAK2, 15%; in the test with DYRK1A it was 18%; with DYRK1B, 0%; in the test with DYRK2, 21%. The “%Inh” value with EGFR worked out at 28%; in the test with EIF2AK1, 15%; with EPHA1 it was 19%; in the test with EPHA2, 29%; in the test with EPHA3 it was 20%; with EPHA4 it was 7%. Besides, the “%Inh” value in the test with EPHA5 was determined as 0%; in the test with EPHA6, 28%.

As for `O=C(Nc1ccc(Oc2ccc3nc(NC(=O)C4CC4)cn3n2)c(F)c1)c1cccn(-c2ccccc2)c1=O`, the “%Inh” value in the test on DCAMKL2 is 13%; in the test with DCAMKL3, 29%; in the test on DDR1, 99.1%; with DDR2 it was 100%; in the test on DLK, 13%; in the test on DMPK2 it was 0%. Moreover, the “%Inh” value in the test on DMPK is reported as 0%; with DRAK1, 0%; in the test on DRAK2, 0%; in the test on DYRK1A, 0%; in the test on DYRK1B, 30%; in the test on DYRK2, 0%. In addition, the “%Inh” value in the test with EGFR came out at 13%; with EIF2AK1, 0%; in the test on EPHA1, 51%; in the test with EPHA2, 74%; in the test with EPHA3, 0%; in the test with EPHA4 it was 26%. The “%Inh” value with EPHA5 is 11%; in the test on EPHA6, 37%.

Regarding `O=C(NCC1CC1)c1ccc(-c2cc(C(=O)NC3CC3)ccc2F)cc1` [GW810445], the “%Inh” value is recorded as 22% in the test on DCAMKL2; 0% in the test with DCAMKL3; 0% in the test with DDR1; 35% with DDR2; 12% with DLK; 0% with DMPK2. Further, the “%Inh” value is given as 0% in the test with DMPK; 0% with DRAK1; 0% with DRAK2; 0% with DYRK1A; 24% with DYRK1B; 0% in the test with DYRK2. Moreover, the “%Inh” value in the test on EGFR was determined as 15%; in the test on EIF2AK1, 0%; with EPHA1, 0%; in the test on EPHA2, 0%; in the test on EPHA3 it was 10%; with EPHA4, 0%. Further, the “%Inh” value in the test on EPHA5 and in the test with EPHA6 was 0% in each case.

For the compound `CCn1c(-c2nonc2N)nc2cncc(Br)c21` [SB-738004], the “%Inh” value in the test with DCAMKL2 is on record as 2%; in the test with DCAMKL3, 7%; in the test on DDR1, 0%; in the test with DDR2, 39%; in the test with DLK it was 43%; in the test with DMPK2, 10%. Also, the “%Inh” value in the test on DMPK was determined as 0%; with DRAK1 it was 5%; in the test with DRAK2, 0%; in the test with DYRK1A it was 98%; with DYRK1B, 29%; in the test on DYRK2 it was 73%. Further, the “%Inh” value in the test on EGFR was found to be 15%; in the test on EIF2AK1 it was 0%; in the test with EPHA1 it was 0%; in the test with EPHA2, 41%; with EPHA3, 29%; with EPHA4, 16%. In addition, the figures for the “%Inh” value in the test on EPHA5 and with EPHA6 were 0% and 4%, respectively.

Take `CC(C(=O)NC1CCN(c2ccnc(Nc3ccc(F)cc3)n2)C1)c1ccc(Cl)cc1` (centres unmarked) [GSK1379713]: the “%Inh” value with DCAMKL2 is on record as 12%; in the test on DCAMKL3, 9%; with DDR1 it was 14%; in the test on DDR2, 11%; in the test with DLK, 19%; in the test with DMPK2 it was 0%. The “%Inh” value is reported as 0% in the test with DMPK; 6% with DRAK1; 0% in the test on DRAK2; 10% in the test on DYRK1A; 12% in the test on DYRK1B; 10% in the test on DYRK2. In addition, the “%Inh” value in the test with EGFR was 28%; in the test on EIF2AK1, 0%; in the test with EPHA1, 0%; in the test on EPHA2, 14%; in the test with EPHA3, 0%; with EPHA4 it was 0%. In addition, the “%Inh” value in the test on EPHA5 and in the test with EPHA6 was 0% each time.

Take `C[C@@H]1CNc2c(sc3ccc4nc(-c5ccc(O)cc5)ccc4c23)C(=O)N1`: the “%Inh” value is 0% in the test with DCAMKL2; 54% in the test with DCAMKL3; 0% in the test with DDR1; 16% in the test on DDR2; 0% in the test on DLK; 0% in the test with DMPK2. Moreover, the “%Inh” value came out at 0% in the test on DMPK; 100% in the test with DRAK1; 100% with DRAK2; 98.9% in the test with DYRK1A; 98.1% in the test on DYRK1B; 24% with DYRK2. In addition, the “%Inh” value in the test on EGFR is reported as 11%; in the test with EIF2AK1, 0%; in the test with EPHA1 it was 0%; with EPHA2, 0%; with EPHA3 it was 14%; in the test on EPHA4, 0%. Also, the “%Inh” value is listed as 11% with EPHA5 and 5% with EPHA6.

Take `Cn1ccc2ncnc(Oc3ccc(NC(=O)Nc4ccnc(C(F)(F)F)c4)c(Cl)c3)c21`: the “%Inh” value in the test on DCAMKL2 stood at 0%; in the test on DCAMKL3, 0%; in the test on DDR1 it was 100%; in the test with DDR2, 99.6%; in the test on DLK, 0%; in the test with DMPK2, 0%. Also, the “%Inh” value is on record as 0% with DMPK; 0% in the test on DRAK1; 3% in the test with DRAK2; 13% with DYRK1A; 53% in the test with DYRK1B; 0% in the test with DYRK2. Moreover, the “%Inh” value in the test with EGFR is recorded as 3%; in the test with EIF2AK1, 0%; in the test with EPHA1, 0%; in the test on EPHA2, 0%; with EPHA3 it was 10%; with EPHA4, 29%. For the same compound, the entries for the “%Inh” value in the test on EPHA5 and with EPHA6 were 0% and 80%, respectively.

On to `Cc1ccc2c(-c3ccnc(Nc4ccc(C(F)(F)F)cc4)n3)cnn2n1` [GW819776], for which the “%Inh” value came out at 0% in the test with DCAMKL2; 0% in the test on DCAMKL3; 0% in the test with DDR1; 4% in the test on DDR2; 0% in the test with DLK; 9% with DMPK2. Also, the “%Inh” value with DMPK is 0%; with DRAK1, 37%; in the test with DRAK2, 13%; with DYRK1A, 37%; with DYRK1B, 65%; with DYRK2 it was 29%. The “%Inh” value in the test with EGFR came out at 0%; in the test with EIF2AK1, 0%; in the test on EPHA1, 0%; in the test on EPHA2 it was 0%; with EPHA3, 0%; in the test with EPHA4, 8%. Moreover, the figures for the “%Inh” value in the test with EPHA5 and in the test on EPHA6 were 1% and 8%, respectively.

As to `CC(=O)c1c(-c2ccncc2)[nH]c(-c2ccncc2)c1C` [GW493036], the “%Inh” value is reported as 3% in the test on DCAMKL2; 0% in the test on DCAMKL3; 67% with DDR1; 0% in the test with DDR2; 0% with DLK; 0% in the test with DMPK2. Further, the “%Inh” value in the test on DMPK is listed as 23%; in the test on DRAK1 it was 44%; with DRAK2 it was 76%; with DYRK1A, 99.9%; with DYRK1B, 100%; with DYRK2 it was 92.3%. In addition, the “%Inh” value is recorded as 37% in the test on EGFR; 17% in the test with EIF2AK1; 19% with EPHA1; 6% with EPHA2; 0% in the test on EPHA3; 0% in the test on EPHA4. Moreover, the “%Inh” value with EPHA5 and with EPHA6 was 0% each time.

On to `Cn1cc(-c2cccc3c(N)c(C(N)=O)nnc23)cn1`, for which the “%Inh” value stood at 13% in the test on DCAMKL2; 23% in the test with DCAMKL3; 0% in the test on DDR1; 0% with DDR2; 27% in the test with DLK; 7% in the test with DMPK2. Besides, the “%Inh” value in the test with DMPK is 0%; in the test with DRAK1, 79%; in the test on DRAK2, 12%; with DYRK1A, 56%; in the test on DYRK1B, 8%; with DYRK2, 70%. Besides, the “%Inh” value with EGFR is 22%; with EIF2AK1, 18%; with EPHA1, 0%; in the test with EPHA2 it was 0%; in the test on EPHA3, 24%; with EPHA4 it was 0%. Also, the “%Inh” value came out at 14% in the test with EPHA5 and 17% in the test on EPHA6.
